# Columns and labels:
# Assay in all cases: DAPPL (digital affinity profiling via proximity ligation, sequencing); 10 mM Tris-HCl pH 7.5, 50 mM NaCl, 1 mM DTT, 4% glycerol, room temperature, 30 min; GST-TFs on glutathione beads, 16-mer random dsDNA library, 0.1% formaldehyde crosslink after washing; high values mean tight binding
# FLI1 = molecular target: T1, FLI1 (Homo sapiens, UniProt Q01543 1-452); details: protein: recombinant; tags: N-terminal GST; dsDNA, one strand shown
# T1 sequence: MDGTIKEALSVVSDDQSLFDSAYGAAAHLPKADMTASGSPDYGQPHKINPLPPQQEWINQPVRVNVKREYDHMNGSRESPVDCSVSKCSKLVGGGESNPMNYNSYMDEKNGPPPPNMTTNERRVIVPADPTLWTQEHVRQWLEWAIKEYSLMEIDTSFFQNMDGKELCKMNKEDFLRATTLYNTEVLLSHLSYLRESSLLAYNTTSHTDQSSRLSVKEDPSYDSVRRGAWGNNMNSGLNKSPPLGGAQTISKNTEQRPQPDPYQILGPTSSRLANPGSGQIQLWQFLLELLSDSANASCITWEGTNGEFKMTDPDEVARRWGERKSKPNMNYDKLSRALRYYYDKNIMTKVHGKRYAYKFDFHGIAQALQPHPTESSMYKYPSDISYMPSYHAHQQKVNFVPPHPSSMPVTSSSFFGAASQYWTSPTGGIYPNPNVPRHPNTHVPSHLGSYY
# Outline: (§1)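 Human transcription factors carrying a GST fusion were produced in yeast, bound to glutathione beads, tagged with DNA barcodes and pooled together with a tag-only sample. Each pool was held with 200 nmole of a random double-stranded 16-mer DNA library in Tris/NaCl/DTT/glycerol buffer for 30 min at room temperature, then washed, crosslinked in 0.1% formaldehyde, proximity-ligated with BsaI/T4 ligase (1 h, 37 °C), PCR-amplified and sequenced on an Illumina NextSeq500. Binding signal is the read frequency of each hexamer for a given factor divided by its frequency in the tag-only sample.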
# ELK1 = molecular target: T2, ELK1 (Homo sapiens, UniProt P19419 1-428); details: protein: recombinant; tags: N-terminal GST; dsDNA, one strand shown
# T2 sequence: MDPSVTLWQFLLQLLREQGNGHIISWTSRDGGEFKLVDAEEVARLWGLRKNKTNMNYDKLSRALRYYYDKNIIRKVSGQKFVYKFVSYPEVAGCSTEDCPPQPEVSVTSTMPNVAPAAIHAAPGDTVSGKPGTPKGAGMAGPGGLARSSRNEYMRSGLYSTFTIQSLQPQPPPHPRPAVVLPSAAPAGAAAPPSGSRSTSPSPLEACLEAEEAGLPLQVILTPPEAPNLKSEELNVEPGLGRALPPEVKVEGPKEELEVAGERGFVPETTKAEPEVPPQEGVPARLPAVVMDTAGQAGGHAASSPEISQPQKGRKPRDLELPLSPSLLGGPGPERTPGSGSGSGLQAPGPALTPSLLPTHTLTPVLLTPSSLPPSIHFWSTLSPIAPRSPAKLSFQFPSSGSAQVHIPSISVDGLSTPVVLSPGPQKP
# Outline: as §1
# ELF1 = ELF1 (Homo sapiens, UniProt P32519 1-619); details: protein: recombinant; tags: N-terminal GST; dsDNA, one strand shown
# Sequence of ELF1 (P32519 whole entry): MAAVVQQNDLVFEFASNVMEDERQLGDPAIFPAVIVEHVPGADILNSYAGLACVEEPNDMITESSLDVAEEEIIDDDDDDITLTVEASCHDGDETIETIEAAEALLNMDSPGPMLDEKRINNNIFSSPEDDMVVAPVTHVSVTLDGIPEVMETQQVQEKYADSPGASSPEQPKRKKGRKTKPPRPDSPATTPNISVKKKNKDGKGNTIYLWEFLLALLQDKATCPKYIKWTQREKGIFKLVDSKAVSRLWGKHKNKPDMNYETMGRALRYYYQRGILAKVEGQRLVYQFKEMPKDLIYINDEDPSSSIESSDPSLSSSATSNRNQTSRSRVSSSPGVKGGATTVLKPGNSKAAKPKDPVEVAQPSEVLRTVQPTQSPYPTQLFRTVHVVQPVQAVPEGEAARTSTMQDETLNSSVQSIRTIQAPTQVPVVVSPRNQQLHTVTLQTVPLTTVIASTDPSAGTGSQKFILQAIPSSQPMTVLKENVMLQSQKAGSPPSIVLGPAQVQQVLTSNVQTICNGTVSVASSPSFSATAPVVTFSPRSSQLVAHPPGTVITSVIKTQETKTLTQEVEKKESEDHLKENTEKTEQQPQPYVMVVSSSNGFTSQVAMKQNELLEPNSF
# Outline: as §1
# EHF = molecular target: T3, EHF (Homo sapiens, UniProt Q9NZC4 1-300); details: protein: recombinant; tags: N-terminal GST; dsDNA, one strand shown
# T3 sequence: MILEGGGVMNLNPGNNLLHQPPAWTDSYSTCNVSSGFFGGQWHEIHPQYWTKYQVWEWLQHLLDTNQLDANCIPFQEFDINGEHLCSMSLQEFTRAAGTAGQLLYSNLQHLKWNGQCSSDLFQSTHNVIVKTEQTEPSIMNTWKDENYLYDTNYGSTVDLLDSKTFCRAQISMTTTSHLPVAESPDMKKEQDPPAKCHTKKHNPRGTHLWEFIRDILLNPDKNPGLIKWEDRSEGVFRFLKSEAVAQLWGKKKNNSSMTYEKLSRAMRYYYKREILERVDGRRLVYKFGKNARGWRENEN
# Outline: as §1
# ELK3 = molecular target: T4, ELK3 (Homo sapiens, UniProt P41970 1-407); details: protein: recombinant; tags: N-terminal GST; dsDNA, one strand shown
# T4 sequence: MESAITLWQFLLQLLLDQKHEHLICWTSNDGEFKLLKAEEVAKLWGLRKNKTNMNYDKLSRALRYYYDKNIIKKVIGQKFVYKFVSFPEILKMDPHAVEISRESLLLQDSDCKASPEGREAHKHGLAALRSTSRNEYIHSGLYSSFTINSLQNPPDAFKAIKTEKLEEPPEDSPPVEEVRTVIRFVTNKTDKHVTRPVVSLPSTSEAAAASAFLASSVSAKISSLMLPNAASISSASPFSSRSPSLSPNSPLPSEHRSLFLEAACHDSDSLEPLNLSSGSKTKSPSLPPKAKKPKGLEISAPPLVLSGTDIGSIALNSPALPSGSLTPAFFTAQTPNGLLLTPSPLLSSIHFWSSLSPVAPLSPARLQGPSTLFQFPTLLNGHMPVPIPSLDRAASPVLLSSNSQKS
# Outline: as §1
# FEV = molecular target: T5, FEV (Homo sapiens, UniProt Q99581 1-238); details: protein: recombinant; tags: N-terminal GST; dsDNA, one strand shown
# T5 sequence: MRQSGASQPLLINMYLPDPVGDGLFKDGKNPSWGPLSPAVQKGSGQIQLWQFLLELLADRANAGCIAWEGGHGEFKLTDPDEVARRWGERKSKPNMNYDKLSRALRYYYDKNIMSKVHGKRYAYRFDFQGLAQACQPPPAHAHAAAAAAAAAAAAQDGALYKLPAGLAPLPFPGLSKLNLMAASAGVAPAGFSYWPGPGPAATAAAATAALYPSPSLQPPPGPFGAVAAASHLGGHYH
# Outline: as §1
# ETV5 = ETV5 (Homo sapiens, UniProt P41161 1-510); details: protein: recombinant; tags: N-terminal GST; dsDNA, one strand shown
# Sequence of ETV5 (P41161 whole entry): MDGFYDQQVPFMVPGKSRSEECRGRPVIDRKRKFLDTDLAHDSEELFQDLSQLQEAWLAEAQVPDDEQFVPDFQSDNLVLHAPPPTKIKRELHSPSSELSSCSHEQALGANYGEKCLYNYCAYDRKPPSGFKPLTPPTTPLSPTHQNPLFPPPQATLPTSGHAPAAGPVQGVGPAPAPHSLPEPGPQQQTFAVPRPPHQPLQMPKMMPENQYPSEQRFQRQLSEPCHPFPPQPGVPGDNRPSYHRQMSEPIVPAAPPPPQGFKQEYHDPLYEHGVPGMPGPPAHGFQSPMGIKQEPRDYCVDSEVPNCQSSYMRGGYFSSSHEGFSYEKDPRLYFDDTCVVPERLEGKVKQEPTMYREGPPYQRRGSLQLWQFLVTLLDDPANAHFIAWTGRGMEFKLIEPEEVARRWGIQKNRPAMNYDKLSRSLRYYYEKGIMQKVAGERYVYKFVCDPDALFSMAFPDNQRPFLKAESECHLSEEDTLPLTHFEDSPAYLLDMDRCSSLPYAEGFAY
# Outline: as §1
# HSF1 = HSF1 (Homo sapiens, UniProt Q00613 1-529); details: protein: recombinant; tags: N-terminal GST; chain copies: 3; dsDNA, one strand shown
# Sequence of HSF1 (Q00613 whole entry): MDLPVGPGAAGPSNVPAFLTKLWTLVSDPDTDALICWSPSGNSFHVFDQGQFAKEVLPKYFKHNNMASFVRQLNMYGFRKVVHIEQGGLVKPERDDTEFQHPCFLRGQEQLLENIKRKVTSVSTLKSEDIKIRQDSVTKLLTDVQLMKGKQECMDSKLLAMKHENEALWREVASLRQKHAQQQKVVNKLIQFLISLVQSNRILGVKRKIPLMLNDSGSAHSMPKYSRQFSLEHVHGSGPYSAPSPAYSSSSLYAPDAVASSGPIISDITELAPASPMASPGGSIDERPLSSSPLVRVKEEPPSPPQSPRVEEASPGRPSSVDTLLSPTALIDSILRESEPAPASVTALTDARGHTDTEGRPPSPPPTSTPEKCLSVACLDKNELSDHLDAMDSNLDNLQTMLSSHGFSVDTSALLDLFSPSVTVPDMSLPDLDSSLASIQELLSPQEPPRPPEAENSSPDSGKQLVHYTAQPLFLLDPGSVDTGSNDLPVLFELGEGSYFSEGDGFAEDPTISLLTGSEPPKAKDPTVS
# Outline: as §1
# SPIC = molecular target: T6, SPIC (Homo sapiens, UniProt Q8N5J4 1-248); details: protein: recombinant; tags: N-terminal GST; dsDNA, one strand shown
# T6 sequence: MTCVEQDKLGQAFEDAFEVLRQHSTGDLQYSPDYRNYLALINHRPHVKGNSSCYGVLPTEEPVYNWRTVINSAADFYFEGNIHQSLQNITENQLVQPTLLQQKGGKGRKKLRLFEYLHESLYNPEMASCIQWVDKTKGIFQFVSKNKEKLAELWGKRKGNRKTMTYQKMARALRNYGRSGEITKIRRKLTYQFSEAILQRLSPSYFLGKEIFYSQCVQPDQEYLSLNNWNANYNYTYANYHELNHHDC
# Outline: as §1
# ELF4 = ELF4 (Homo sapiens, UniProt Q99607 1-663); details: protein: recombinant; tags: N-terminal GST; dsDNA, one strand shown
# Sequence of ELF4 (Q99607 whole entry): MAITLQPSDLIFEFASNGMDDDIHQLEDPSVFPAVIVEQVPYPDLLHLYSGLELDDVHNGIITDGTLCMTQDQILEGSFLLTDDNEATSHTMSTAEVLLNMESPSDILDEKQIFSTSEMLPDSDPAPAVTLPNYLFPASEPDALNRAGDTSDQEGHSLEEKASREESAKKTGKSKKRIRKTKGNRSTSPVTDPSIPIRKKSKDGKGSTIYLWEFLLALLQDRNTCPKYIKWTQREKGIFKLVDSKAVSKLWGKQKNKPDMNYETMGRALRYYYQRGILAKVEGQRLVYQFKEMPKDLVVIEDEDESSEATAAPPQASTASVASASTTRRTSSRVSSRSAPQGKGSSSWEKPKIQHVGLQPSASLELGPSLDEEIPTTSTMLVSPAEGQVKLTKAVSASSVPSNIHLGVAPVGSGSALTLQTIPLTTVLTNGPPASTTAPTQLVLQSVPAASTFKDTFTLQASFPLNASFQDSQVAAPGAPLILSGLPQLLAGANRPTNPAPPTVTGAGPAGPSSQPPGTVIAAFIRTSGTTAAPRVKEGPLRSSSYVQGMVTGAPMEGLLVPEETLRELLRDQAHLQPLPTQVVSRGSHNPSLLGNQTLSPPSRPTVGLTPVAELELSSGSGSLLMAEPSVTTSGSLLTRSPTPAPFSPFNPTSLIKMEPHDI
# Outline: as §1
# ELK4 = molecular target: T7, ELK4 (Homo sapiens, UniProt P28324-2 1-405); details: protein: recombinant; tags: N-terminal GST; dsDNA, one strand shown
# T7 sequence: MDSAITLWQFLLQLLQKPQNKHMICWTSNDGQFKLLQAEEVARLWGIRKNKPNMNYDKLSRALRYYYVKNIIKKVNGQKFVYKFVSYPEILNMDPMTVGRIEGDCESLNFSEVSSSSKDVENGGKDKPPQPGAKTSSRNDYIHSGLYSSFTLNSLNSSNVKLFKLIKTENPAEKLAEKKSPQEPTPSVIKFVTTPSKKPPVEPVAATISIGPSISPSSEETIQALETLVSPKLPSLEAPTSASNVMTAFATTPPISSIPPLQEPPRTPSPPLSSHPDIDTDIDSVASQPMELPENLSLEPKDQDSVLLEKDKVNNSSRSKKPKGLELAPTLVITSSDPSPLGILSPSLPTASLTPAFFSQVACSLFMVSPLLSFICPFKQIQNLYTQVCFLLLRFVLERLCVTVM
# Outline: as §1
# ETV2 = molecular target: T8, ETV2 (Homo sapiens, UniProt O00321 1-342); details: protein: recombinant; tags: N-terminal GST; dsDNA, one strand shown
# T8 sequence: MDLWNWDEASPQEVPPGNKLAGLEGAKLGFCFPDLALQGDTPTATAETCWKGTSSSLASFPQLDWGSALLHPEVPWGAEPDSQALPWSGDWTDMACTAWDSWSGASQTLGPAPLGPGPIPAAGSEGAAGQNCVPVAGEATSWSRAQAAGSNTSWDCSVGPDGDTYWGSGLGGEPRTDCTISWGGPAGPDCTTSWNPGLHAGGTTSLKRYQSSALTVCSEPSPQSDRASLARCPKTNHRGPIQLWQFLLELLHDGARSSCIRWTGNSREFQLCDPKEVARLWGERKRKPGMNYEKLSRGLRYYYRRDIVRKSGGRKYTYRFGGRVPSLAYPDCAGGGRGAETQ
# Outline: as §1
# CRX = CRX (Homo sapiens, UniProt O43186 1-299); details: protein: recombinant; tags: N-terminal GST; dsDNA, one strand shown
# Sequence of CRX (O43186 whole entry): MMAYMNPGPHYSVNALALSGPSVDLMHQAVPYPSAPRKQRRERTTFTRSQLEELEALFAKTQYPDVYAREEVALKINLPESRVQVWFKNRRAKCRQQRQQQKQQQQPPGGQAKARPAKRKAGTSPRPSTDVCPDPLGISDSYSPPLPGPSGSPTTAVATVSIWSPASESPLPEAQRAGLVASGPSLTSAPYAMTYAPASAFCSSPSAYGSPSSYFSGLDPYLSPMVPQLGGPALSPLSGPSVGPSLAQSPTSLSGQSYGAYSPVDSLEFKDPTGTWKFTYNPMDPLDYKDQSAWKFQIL
# Outline: as §1
# ETV1 = ETV1 (Homo sapiens, UniProt P50549 1-477); details: protein: recombinant; tags: N-terminal GST; dsDNA, one strand shown
# Sequence of ETV1 (P50549 whole entry): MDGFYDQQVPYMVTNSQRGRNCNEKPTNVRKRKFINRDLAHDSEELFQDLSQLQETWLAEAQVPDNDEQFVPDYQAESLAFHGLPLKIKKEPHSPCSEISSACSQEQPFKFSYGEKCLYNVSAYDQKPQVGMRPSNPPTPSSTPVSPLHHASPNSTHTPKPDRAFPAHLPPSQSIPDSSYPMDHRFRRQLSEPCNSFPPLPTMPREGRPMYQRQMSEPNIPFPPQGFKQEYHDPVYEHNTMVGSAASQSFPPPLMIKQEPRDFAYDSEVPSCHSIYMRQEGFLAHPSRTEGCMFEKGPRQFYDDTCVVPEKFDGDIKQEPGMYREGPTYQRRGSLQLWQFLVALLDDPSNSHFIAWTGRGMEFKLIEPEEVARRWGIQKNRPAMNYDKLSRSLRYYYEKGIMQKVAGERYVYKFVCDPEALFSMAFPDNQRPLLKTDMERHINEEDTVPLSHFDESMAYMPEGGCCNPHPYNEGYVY
# Outline: as §1
sequence,measurement,setting,value
TTGGCT,binding signal,FLI1,"1.15 fold enrichment (6-mer frequency, TF over GST control)"
same,binding signal,ELK1,"1.07 fold enrichment (6-mer frequency, TF over GST control)"
same,binding signal,ELF1,"1.13 fold enrichment (6-mer frequency, TF over GST control)"
same,binding signal,EHF,"1.12 fold enrichment (6-mer frequency, TF over GST control)"
same,binding signal,ELK3,"1 fold enrichment (6-mer frequency, TF over GST control)"
same,binding signal,FEV,"1.17 fold enrichment (6-mer frequency, TF over GST control)"
same,binding signal,ETV5,"1.05 fold enrichment (6-mer frequency, TF over GST control)"
same,binding signal,HSF1,"1.03 fold enrichment (6-mer frequency, TF over GST control)"
same,binding signal,SPIC,"1.02 fold enrichment (6-mer frequency, TF over GST control)"
same,binding signal,ELF4,"1.08 fold enrichment (6-mer frequency, TF over GST control)"
same,binding signal,ELK4,"1.21 fold enrichment (6-mer frequency, TF over GST control)"
same,binding signal,ETV2,"1.07 fold enrichment (6-mer frequency, TF over GST control)"
same,binding signal,CRX,"1.33 fold enrichment (6-mer frequency, TF over GST control)"
same,binding signal,ETV1,"1.02 fold enrichment (6-mer frequency, TF over GST control)"

# Reference: article PMC7862700, “An all-to-all approach to the identification of sequence-specific readers for epigenetic DNA modifications on cytosine”
